LASV entry inh: inhibitors of Lassa virus binding or cell entry | Lassa virus pseudotype entry inhibition, cell reporter | Potency, µM (titrated, usually from 37.9 µM), inactives show top-dose activity change, negative = inhibition, hits mostly inhibitors | actives 1.2% (n = 300,000) | AID 540256; calls by dose curve; tested in HEK293 cells; also: nearly all actives have a fitted effect of over 50% in size
FMDV inh: antivirals against foot and mouth disease virus | FMDV antiviral cell-based qHTS | Potency, µM (highest dose often 57.9 µM), for inactives: at the top dose activity change, negative = inhibition, actives largely listed as inhibitors | actives 1.2% (n = 410,000); calls by dose curve; tested in HEK293T cells; also: read-out not given here; nearly all actives have a fitted effect of over 45% in size
VACV mCherry inh: vaccinia inhibition (mCherry reporter); Vaccinia virus mCherry reporter infection, fluorescence; Potency, µM (titrated, usually from 36.5 µM), inactives show top-dose activity change, negative = inhibition, most hits filed as inhibitors; actives 0.63% (n = 310,000); AID 720579; calls by dose curve; tested in A549 cells; also: nearly all actives have a fitted effect of over 35% in size
HCV inhibitor: inhibitors of hepatitis C virus infection; Huh7.5.1 HCVcc-Cre infection, luciferase reporter, 44 h; Potency, µM (highest dose often 41.8 µM), for inactives: at the top dose activity change, negative = inhibition, actives largely listed as inhibitors; actives 3.4% (n = 340,000); active = well fitted inhibition curve with a large enough effect; inconclusive = small, poorly fitted or top-dose-only effect, or another doubt; inactive = no such curve, though single readings can be large or run the other way
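Luciferase read-out (15 sec integration) after a 15 min room-temperature substrate step quantifies HCVcc-Cre infection. Cells, 1,000 per well, had compound added 4 h post-plating, then virus at ~0.5 moi, and were cultured 44 h.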
Marburg entry inh: blocks Marburg virus binding to or entry into cells; Marburg virus pseudotyped entry inhibition, cell reporter; Potency, µM (titrated, usually from 37.8 µM), inactives show at the top dose activity change, negative = inhibition, hits mostly inhibitors; actives 1.8% (n = 300,000); AID 540276; calls by dose curve; tested in HEK293 cells
Vaccinia Venus: vaccinia inhibition (Venus reporter); Vaccinia virus Venus reporter expression, fluorescence; Potency, µM (series often up to 36.5 µM), for the others: top-dose activity change, negative = inhibition, most hits filed as inhibitors; actives 0.46% (n = 330,000); AID 720580; calls by dose curve; tested in A549 cells; also: nearly all actives have a fitted effect of over 30% in size
An asterisk follows results filed as active; [ ] = remark or other dose. Compounds with a hit are over-represented: about 5.3% of the library has one in this group of screens. % is scaled to controls: 0 for no effect and ±100 for the full control effect; potency is read from the fitted curve at half-maximal effect.

How did CCOCCOC(=O)c1[nH]c2c(c1C)C(=O)CC(c1ccc(OC)c(OC)c1)C2 (centres undefined) do in these assays?
LASV entry inh: inconclusive; FMDV inh: 22.4µM*; VACV mCherry inh: -4.2%; HCV inhibitor: inconclusive; Marburg entry inh: inconclusive; Vaccinia Venus: -6.8%

How did C=CCNC(=O)c1ccccc1NC(=O)c1ccc(Cl)c(S(=O)(=O)Nc2cc(C)ccc2C)c1 do in these assays?
LASV entry inh: inconclusive; FMDV inh: 51.6%; VACV mCherry inh: inactive; HCV inhibitor: 12.6µM*; Marburg entry inh: inconclusive; Vaccinia Venus: inconclusive

How did Cc1sc2ncnc(NCC(C)(C)N3CCOCC3)c2c1C do in these assays?
LASV entry inh: inconclusive; FMDV inh: 0.0%; HCV inhibitor: 5.62µM*; Marburg entry inh: inconclusive; Vaccinia Venus: inconclusive

Results for C(=C\c1nc2ccccc2o1)/c1ccc2c(c1)OCO2 ?
VACV mCherry inh: -17.0%; Vaccinia Venus: -18.3%

Results for Cc1ccc(-c2nnc(N3CCN(C(=O)COc4ccccc4)CC3)c3ccccc23)cc1 ?
LASV entry inh: inconclusive; FMDV inh: inconclusive; HCV inhibitor: 12.6µM*; Marburg entry inh: inconclusive

Results for Cc1ccc(C)c(N2CCN(C(=O)Cn3c(C)c4cnn(-c5ccccc5)c(=O)c4c3C)CC2)c1 ?
LASV entry inh: inconclusive; FMDV inh: inconclusive; VACV mCherry inh: inconclusive; Marburg entry inh: inconclusive; Vaccinia Venus: -19.1%

How did O=C(NC1CC(=O)N(c2ccc3c(c2)OCCO3)C1)N1CCCCC1 (centres undefined) do in these assays?
LASV entry inh: inconclusive; FMDV inh: -4.3%; VACV mCherry inh: -14.9%; HCV inhibitor: -8.0%; Marburg entry inh: inconclusive; Vaccinia Venus: -12.1%

Results for COc1ccc([C@]23Cc4cc(OC)c(OC)cc4[C@H](O2)C2=C(CC(C)(C)CC2=O)O3)cc1 ?
Marburg entry inh: 20.0%[14.2 µM]

Results for Nc1c(-c2nc(-c3ccncc3)no2)nnn1CC(=O)Nc1ccccc1 ?
LASV entry inh: 7.1%[46.1 µM]; FMDV inh: -1.0%; VACV mCherry inh: -12.1%; Vaccinia Venus: -12.6%

How did Cc1cccc(N2CCN(C(=S)Nc3ccc4nc5n(c(=O)c4c3)CCCCC5)CC2)c1C do in these assays?
FMDV inh: inconclusive; VACV mCherry inh: -11.8%; HCV inhibitor: 6.31µM*; Marburg entry inh: 11.6%[46.1 µM]; Vaccinia Venus: -12.0%

Results for O=C1N=C2C=CC=CC2N1C1CCN(CCCC(c2ccc(F)cc2)c2ccc(F)cc2)CC1 (centres undefined) ?
Marburg entry inh: -22.3%

What do the screens show for `COc1ccc(N=C2S/C(=C\c3cc(C)n(C)c3C)C(=O)N2C)cc1`?
LASV entry inh: 4.47µM*; FMDV inh: -14.4%; HCV inhibitor: 11.2µM*; Marburg entry inh: inconclusive; Vaccinia Venus: -28.6%

Results for CC(C)[C@H](NC(=O)c1cc2cc(Cl)ccc2n1C)C(=O)N[C@@H](C(=O)O)c1ccccc1 ?
LASV entry inh: 21.4%[46.1 µM]; FMDV inh: -13.2%; VACV mCherry inh: inactive; HCV inhibitor: -17.4%; Marburg entry inh: 25.9%[46.1 µM]; Vaccinia Venus: -15.2%

What do the screens show for `CN(C(=O)c1ccc(Oc2ccc([N+](=O)[O-])cc2)cc1)C1CCCCC1`?
FMDV inh: inconclusive; HCV inhibitor: 12.6µM*

How did Cc1cc(F)ccc1NC(=O)CCS(=O)(=O)c1cc2c(cc1C)NC(=O)CO2 do in these assays?
LASV entry inh: 5.6%[46.1 µM]; FMDV inh: -6.8%; VACV mCherry inh: -2.8%; Vaccinia Venus: -2.5%

What do the screens show for `COc1ccc(N2CCN(C(=O)CSc3n[nH]c(-c4ccccc4Cl)n3)CC2)cc1`?
LASV entry inh: 23.2%[46.1 µM]; FMDV inh: -14.4%; VACV mCherry inh: -10.7%; Vaccinia Venus: -12.3%

How did O=C(CSc1cnc2ccccc2n1)c1ccc(F)cc1 do in these assays?
LASV entry inh: 5.8µM*; FMDV inh: 17.8%; HCV inhibitor: -7.5%; Marburg entry inh: inconclusive

Results for O=C(N/N=C/c1cn(-c2cccs2)nc1-c1ccccc1)c1ccccc1Cl ?
LASV entry inh: inconclusive; FMDV inh: 5.7%; VACV mCherry inh: -10.5%; HCV inhibitor: 11.2µM*; Marburg entry inh: inconclusive; Vaccinia Venus: -16.4%

How did COc1ccc2[nH]cc(CCNc3ncncc3-c3cccc(NS(C)(=O)=O)c3)c2c1 do in these assays?
FMDV inh: -10.0%

Results for Cc1sc2ncnc(N3CCN(S(=O)(=O)c4ccc(C(C)(C)C)cc4)CC3)c2c1C ?
FMDV inh: inconclusive; HCV inhibitor: 5.62µM*

What do the screens show for `Cc1cc(NC(=O)CSc2ccc(-c3nc4cc(C)c(C)cc4[nH]3)cn2)no1`?
LASV entry inh: -2.2%; FMDV inh: 47.7%; HCV inhibitor: -5.6%; Marburg entry inh: inconclusive

What do the screens show for `Cc1cc(C)c(NC(=O)Cc2csc(C)n2)c(Cl)c1`?
LASV entry inh: inconclusive; FMDV inh: 5.4%; VACV mCherry inh: 3.0%; Marburg entry inh: -4.6%[46.1 µM]; Vaccinia Venus: -11.8%

How did CCOC(=O)C(C)Sc1nc2c([nH]c3ccccc32)c(=O)n1C (centres undefined) do in these assays?
LASV entry inh: inconclusive; VACV mCherry inh: -0.5%; HCV inhibitor: 10µM*; Marburg entry inh: -26.0%; Vaccinia Venus: -8.0%

What do the screens show for `CN(C)c1ccc(C(=O)c2ccc(O)cc2O)cc1`?
LASV entry inh: -18.1%; FMDV inh: 3.1%; VACV mCherry inh: inconclusive; HCV inhibitor: -20.6%; Marburg entry inh: 9.9%; Vaccinia Venus: -17.5%

Results for Oc1ccc2ccccc2c1CN1CCN(c2ccccc2)CC1 ?
LASV entry inh: -7.4%; FMDV inh: -12.8%; HCV inhibitor: 9.9%; Marburg entry inh: -23.1%

Results for CC(C)(C)OC(=O)N1CCC(CC2CC(c3cccc(Br)c3)=NO2)(C(=O)NCC2CCCCC2)CC1 (centres undefined) ?
FMDV inh: -27.9%; VACV mCherry inh: inactive; HCV inhibitor: -1.7%; Vaccinia Venus: inconclusive

Results for Cc1sc2ncnc(N3CCC(C)CC3)c2c1C ?
LASV entry inh: 11.3%; FMDV inh: inconclusive; VACV mCherry inh: -21.6%; HCV inhibitor: -21.3%; Marburg entry inh: -9.9%; Vaccinia Venus: -16.3%

How did CCCc1cc(=O)[nH]c(SCC(=O)c2cc(C)n(CC(F)(F)F)c2C)n1 do in these assays?
FMDV inh: inconclusive; VACV mCherry inh: -12.0%; HCV inhibitor: 11.1%; Marburg entry inh: 1.6%[46.1 µM]; Vaccinia Venus: -10.6%

How did CCC=CC[C@@]1(C(=O)OC)C=C[C@@H](C)[C@H](c2ccccc2Br)N1C(=O)C(F)(F)F do in these assays?
Marburg entry inh: -0.7%[14.2 µM]

How did Cc1c(C(=O)Nc2ccncc2)sc2nc(-c3ccc(F)cc3)cn12 do in these assays?
FMDV inh: -7.0%; VACV mCherry inh: -21.8%; HCV inhibitor: 10µM*; Vaccinia Venus: inconclusive
